Assay [1] has as its target Estrogen receptor (Homo sapiens) + Estrogen receptor beta (Homo sapiens) (UniProt P03372+Q92731). The assay is described as follows: OT_ER_ERaERb_1440: Odyssey Thera (OT) 24-hour HEK293T Protein-Complementation Assay for Estrogen Receptor-alpha/-beta Homodimer (AID 2283356).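 Also: heteromer of ER alpha and ER beta binding domains; hits raise reporter fluorescence and both agonists and antagonists give an increase.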 Put shortly: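 Stable HEK293T PCA line, ERα LBD 310-547 + ERβ LBD 263-489 fused to reporter fragments; 24 h treatment; fluorescence read by laser scanning cytometry; positive fitting direction relative to DMSO.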

In assay [2] the target is Peroxisome proliferator-activated receptor gamma (Homo sapiens) (UniProt P37231). The assay is described as follows: NVS_NR_hPPARg: NovaScreen (NVS) Nuclear Receptor Binding Assay for human Peroxisome Proliferator-activated Receptor gamma (PPARg) (AID 2283370). Put shortly:
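Chemicals were tested first in duplicate at 25 uM, then in concentration series if active. Binding to cell-free PPARg protein was measured by fluorescence polarization after 2 h, with loss of signal scored against DMSO.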

In assay [3] the target is human Serotonin Transporter (SERT), SLC6A4 (gene 6532) (UniProt P31645). The assay is described as follows: NVS_TR_hSERT: NovaScreen (NVS) Transporter Assay for human Serotonin Transporter (SERT) (AID 2283372). Put shortly:
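Radioligand binding to native SERT in human platelet membranes, read by filter-based scintillation counting 1 h after dosing. Primary screen in duplicate at 25 uM; actives followed up in concentration series; loss of signal versus DMSO baseline.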

Assay [4] has as its target PGR (gene 5241) (UniProt P06401). The assay can be described thus: NVS_NR_hPR: NovaScreen (NVS) Nuclear Receptor Binding Assay for human Progestron Receptor (PR) (AID 2283360).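 Also: active means loss of bound radioligand signal versus DMSO baseline.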 Put shortly: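 T47D lysate; tritiated or iodinated radioligand; scintillation count at 18 h. DMSO = negative control/baseline. Primary: 25 uM, duplicate. Secondary: concentration series for actives.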

In assay [5] the target is Glucocorticoid receptor (Homo sapiens) (UniProt P04150). The assay can be described thus: NVS_NR_hGR: NovaScreen (NVS) Nuclear Receptor Binding Assay for human Glucocorticoid Receptor (GR) (AID 2283363). Put shortly: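 Competitive displacement of a labelled ligand was measured on cell-free receptor preparations after 16 h exposure. Initial testing used 25 uM in duplicate with plate controls; confirmed actives went into concentration series.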

The target in assay [6] is human Norepinephrine Transporter (NET), SLC6A2 (gene 6530) (UniProt P23975). The assay can be described thus: NVS_TR_hNET: NovaScreen (NVS) Transporter Assay for human Norepinephrine Transporter (NET) (AID 2283377).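 Also: cell-free membrane protein extracted from CHO cells expressing human NET.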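 As to AC50: displacement of radioligand from human NET seen as loss of scintillation signal.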 Put shortly: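 Scintillation counts of filter-retained radioligand served as the readout, taken 1 h post-dosing in a cell-free CHO-derived system. Test chemicals ran first at 25 uM in duplicate; confirmed hits were retested across concentrations.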
human Norepinephrine Transporter (NET), SLC6A2 (gene 6530), sequence (P23975 whole entry, looked up): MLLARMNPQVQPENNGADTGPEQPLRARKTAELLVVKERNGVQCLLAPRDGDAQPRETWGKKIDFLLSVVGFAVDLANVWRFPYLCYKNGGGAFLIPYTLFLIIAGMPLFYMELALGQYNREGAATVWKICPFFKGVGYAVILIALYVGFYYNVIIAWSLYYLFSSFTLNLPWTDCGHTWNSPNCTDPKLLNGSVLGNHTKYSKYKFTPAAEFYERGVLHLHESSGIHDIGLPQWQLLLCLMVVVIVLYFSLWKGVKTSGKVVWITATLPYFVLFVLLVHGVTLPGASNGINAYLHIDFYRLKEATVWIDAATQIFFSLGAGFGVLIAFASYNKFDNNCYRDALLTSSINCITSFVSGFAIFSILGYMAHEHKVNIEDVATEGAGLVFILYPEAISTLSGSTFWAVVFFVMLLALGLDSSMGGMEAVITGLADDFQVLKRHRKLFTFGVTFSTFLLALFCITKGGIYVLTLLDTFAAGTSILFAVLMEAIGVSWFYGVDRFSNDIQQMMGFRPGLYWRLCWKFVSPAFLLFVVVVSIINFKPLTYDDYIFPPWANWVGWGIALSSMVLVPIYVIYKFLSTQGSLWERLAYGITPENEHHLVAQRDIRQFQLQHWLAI

The target of assay [7] is mouse Estrogen Receptor alpha (Era), Esr1 (gene 13982) (UniProt P19785). The assay can be described thus: NVS_NR_mERa: NovaScreen (NVS) Nuclear Receptor Binding Assay for mouse Estrogen Receptor alpha (Era) (AID 2283378).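 Also: hit means loss of bound radioligand signal relative to DMSO.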 Put shortly:
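Extracted mouse Era incubated with tritiated or iodinated radioligand plus test chemical, 18 h. Bound fraction separated on filters, counted by scintillation. DMSO = negative control/baseline; duplicate single-point at 25 uM, then concentration-response follow-up.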

The target in assay [8] is guinea pig Sigma Receptor, Non-selective Binding, SIGMAR1 (gene 100135589) (UniProt Q60492). The assay is described as follows: NVS_OR_gSIGMA_NonSelective: NovaScreen (NVS) Nuclear Receptor Binding Assay for guinea pig Sigma Receptor, Non-selective Binding (AID 2283367). Put shortly:
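gp brain membr., radioligand displacement, 1 h, filtration + scint. counting; DMSO = baseline; 25 uM x2 primary, conc.-response confirm.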

In assay [9] the target is Retinoic acid receptor alpha (Homo sapiens) (UniProt P10276). The assay can be described thus: NVS_NR_hRAR_Antagonist: NovaScreen (NVS) Nuclear Receptor Binding Assay for human Retinoic Acid Alpha Receptor Antagonism (RAR) (AID 2283358). In short, it runs like this:
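TR-FRET, cell-free, antagonist format; 2 h incubation after dosing; DMSO = baseline; signal loss fitted; 25 uM duplicate primary, then conc. series.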

Assay [10] deals with Estrogen receptor beta (Homo sapiens) (UniProt Q92731). The assay is described as follows: OT_ER_ERbERb_0480: Odyssey Thera (OT) 8-hour HEK293T Protein-Complementation Assay for Estrogen Receptor-beta/-beta Homodimer (AID 2283357).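 Also: active means signal gain over DMSO baseline.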 In short, it runs like this: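 Cells (HEK293T, stable ER-beta LBD PCA pair) are treated 8 hours, fixed and Draq5-stained; signal is fluorescence intensity increase relative to vehicle, fitted in the gain direction.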
Estrogen receptor beta (Homo sapiens), sequence (Q92731 whole entry, looked up, the tested form may be a part): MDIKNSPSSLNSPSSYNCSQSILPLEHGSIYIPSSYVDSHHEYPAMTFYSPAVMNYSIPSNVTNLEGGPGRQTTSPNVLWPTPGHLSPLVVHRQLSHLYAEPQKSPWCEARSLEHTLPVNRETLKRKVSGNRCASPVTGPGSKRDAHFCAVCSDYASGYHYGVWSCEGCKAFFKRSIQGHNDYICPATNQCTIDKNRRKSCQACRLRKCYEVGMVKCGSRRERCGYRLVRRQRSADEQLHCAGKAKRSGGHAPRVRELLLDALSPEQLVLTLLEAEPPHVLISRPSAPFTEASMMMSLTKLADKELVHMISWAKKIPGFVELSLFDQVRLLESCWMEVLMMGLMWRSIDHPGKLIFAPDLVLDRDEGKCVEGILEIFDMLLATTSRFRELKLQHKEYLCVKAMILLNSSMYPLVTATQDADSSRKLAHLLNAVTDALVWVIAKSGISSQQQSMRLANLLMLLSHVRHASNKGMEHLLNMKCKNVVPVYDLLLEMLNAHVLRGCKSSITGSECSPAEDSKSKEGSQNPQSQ

Assay [11] has as its target Nuclear receptor subfamily 1 group I member 2 (Homo sapiens) (UniProt O75469). The assay can be described thus: NVS_NR_hPXR: NovaScreen (NVS) Nuclear Receptor Binding Assay for human Pregnane X Receptor (PXR) (AID 2283365).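 Also: a drop in FRET signal versus DMSO baseline means the compound binds.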 Put shortly: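 Human PXR protein, cell-free; compound added, incubated 2 h, TR-FRET read. Signal decrease vs DMSO = binding. Screened 25 uM duplicate, actives re-run as dilution series.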

Assay [12] has as its target human Dopamine Transporter (DAT), SLC6A3 (gene 6531) (UniProt Q01959). The assay can be described thus: NVS_TR_hDAT: NovaScreen (NVS) Transporter Assay for human Dopamine Transporter (DAT) (AID 2283374).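 Also: activity means loss of bound radioligand signal relative to DMSO.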 Put shortly:
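Test chemicals were first screened in duplicate at 25 uM, with actives retested as concentration series. Displacement of a specific radioligand from cell-free human dopamine transporter was measured after 1 h by filtration and scintillation counting.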

Assay [13] addresses rat Serotonin Transporter (SERT), Slc6a4 (gene 25553) (UniProt P31652). The assay can be described thus: NVS_TR_rSERT: NovaScreen (NVS) Transporter Assay for rat Serotonin Transporter (SERT) (AID 2283375). Put shortly: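 Filtration-based radiodetection quantified loss of specific radioligand binding in rat forebrain membranes after 1 hour of chemical exposure, relative to DMSO. Chemicals were first tested in duplicate at 25 uM.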

The subject of assay [14] is guinea pig Dopamine Transporter (DAT), gene 100714898. The assay can be described thus: NVS_TR_gDAT: NovaScreen (NVS) Transporter Assay for guinea pig Dopamine Transporter (DAT) (AID 2283369).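 Also: active compounds lower bound radioligand signal relative to DMSO.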 In short, it runs like this: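 Scintillation counts of filter-retained radioligand report binding to guinea pig striatal membranes after 2 h. Activity scored as signal loss relative to DMSO, first at 25 uM in duplicate, then in concentration series to 50 uM.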

In assay [15] the test system is rat Norepinephrine Transporter (NET), gene 83511. The assay is described as follows: NVS_TR_rNET: NovaScreen (NVS) Transporter Assay for rat Norepinephrine Transporter (NET) (AID 2283373). Put shortly: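 Rat forebrain membranes; radioligand binding measured by filter-based scintillation counting 1 hour after dosing. Loss of specific binding versus DMSO baseline scored; primary screen in duplicate at 25 uM, actives followed up in concentration series.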

In assay [16] the target is human Adenosine Transporter (Adot), SLC29A1 (gene 2030) (UniProt Q99808). The assay can be described thus: NVS_TR_hAdoT: NovaScreen (NVS) Transporter Assay for human Adenosine Transporter (Adot) (AID 2283368). In short, it runs like this: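 U937-derived membranes, cell-free radioligand binding, filter scintillation 1 h after dosing. 25 uM duplicate screen; hits (e.g. 30% inhibition) run in concentration-response up to 50 uM; loss of signal versus DMSO.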

Assay [17] has as its target Retinoic acid receptor alpha (Homo sapiens) (UniProt P10276). The assay is described as follows: NVS_NR_hRARa_Agonist: NovaScreen (NVS) Nuclear Receptor Binding Assay for human Retinoic Acid Alpha Receptor Agonism (RAR) (AID 2283361). Put shortly: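 Readout is time-resolved fluorescence resonance energy transfer after a 2 h exposure of cell-free extracted receptor protein. Initial testing used 25 uM in duplicate, with concentration-response follow-up for active chemicals.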

Results on 24 molecules are retold here after PubChem BioAssay (EPA / NIEHS).

Records with an inconclusive call do not appear. The source made the active and inactive calls. The calls were made as follows: active = hit-call score of the fitted dose curve at least 0.9, where 1 is the maximum; inconclusive = response in the unintended direction; inactive = score below 0.9.

mouse Estrogen Receptor alpha (Era), Esr1 (gene 13982), sequence (P19785 whole entry, looked up): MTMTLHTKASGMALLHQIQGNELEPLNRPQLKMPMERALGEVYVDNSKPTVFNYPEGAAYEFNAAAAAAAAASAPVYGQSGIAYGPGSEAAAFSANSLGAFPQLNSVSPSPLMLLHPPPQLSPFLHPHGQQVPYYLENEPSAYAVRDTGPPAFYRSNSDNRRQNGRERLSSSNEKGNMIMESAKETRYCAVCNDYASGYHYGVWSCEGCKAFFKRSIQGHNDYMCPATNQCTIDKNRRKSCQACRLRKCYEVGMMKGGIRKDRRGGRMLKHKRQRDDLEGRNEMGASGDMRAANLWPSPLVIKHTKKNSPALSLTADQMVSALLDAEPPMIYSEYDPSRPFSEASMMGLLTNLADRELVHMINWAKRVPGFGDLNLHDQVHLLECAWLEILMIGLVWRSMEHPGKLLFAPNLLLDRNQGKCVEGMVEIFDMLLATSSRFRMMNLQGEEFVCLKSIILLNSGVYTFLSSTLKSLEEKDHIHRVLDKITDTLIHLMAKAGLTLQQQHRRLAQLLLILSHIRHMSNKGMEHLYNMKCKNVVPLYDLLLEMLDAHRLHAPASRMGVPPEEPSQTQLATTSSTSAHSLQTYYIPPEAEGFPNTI
PGR (gene 5241), sequence (P06401 whole entry, looked up): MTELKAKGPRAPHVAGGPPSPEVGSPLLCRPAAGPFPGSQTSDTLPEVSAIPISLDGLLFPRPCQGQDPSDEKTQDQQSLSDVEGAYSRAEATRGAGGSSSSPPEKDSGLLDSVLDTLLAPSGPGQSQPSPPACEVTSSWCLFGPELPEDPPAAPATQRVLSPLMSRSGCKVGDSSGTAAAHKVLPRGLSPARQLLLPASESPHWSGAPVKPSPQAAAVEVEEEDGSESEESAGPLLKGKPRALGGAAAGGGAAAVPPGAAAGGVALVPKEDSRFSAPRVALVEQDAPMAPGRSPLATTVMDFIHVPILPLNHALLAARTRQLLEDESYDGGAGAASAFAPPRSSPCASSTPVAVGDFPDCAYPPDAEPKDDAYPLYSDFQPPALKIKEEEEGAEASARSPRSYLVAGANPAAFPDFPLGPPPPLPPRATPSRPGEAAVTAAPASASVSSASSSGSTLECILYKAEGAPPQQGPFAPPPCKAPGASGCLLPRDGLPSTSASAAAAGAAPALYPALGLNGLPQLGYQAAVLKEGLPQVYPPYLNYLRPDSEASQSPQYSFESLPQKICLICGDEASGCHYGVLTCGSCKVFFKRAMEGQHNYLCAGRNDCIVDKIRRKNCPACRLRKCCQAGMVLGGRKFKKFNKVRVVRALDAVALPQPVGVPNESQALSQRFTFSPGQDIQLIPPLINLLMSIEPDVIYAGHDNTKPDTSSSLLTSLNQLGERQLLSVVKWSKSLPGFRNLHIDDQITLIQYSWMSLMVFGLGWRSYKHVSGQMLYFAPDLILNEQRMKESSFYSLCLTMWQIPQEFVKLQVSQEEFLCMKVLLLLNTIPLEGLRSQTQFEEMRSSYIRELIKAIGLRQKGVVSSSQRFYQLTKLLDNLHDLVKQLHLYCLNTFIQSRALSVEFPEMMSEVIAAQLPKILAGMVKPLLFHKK
Estrogen receptor (Homo sapiens) + Estrogen receptor beta (Homo sapiens), sequence (P03372 whole entry, looked up, the tested form may be a part): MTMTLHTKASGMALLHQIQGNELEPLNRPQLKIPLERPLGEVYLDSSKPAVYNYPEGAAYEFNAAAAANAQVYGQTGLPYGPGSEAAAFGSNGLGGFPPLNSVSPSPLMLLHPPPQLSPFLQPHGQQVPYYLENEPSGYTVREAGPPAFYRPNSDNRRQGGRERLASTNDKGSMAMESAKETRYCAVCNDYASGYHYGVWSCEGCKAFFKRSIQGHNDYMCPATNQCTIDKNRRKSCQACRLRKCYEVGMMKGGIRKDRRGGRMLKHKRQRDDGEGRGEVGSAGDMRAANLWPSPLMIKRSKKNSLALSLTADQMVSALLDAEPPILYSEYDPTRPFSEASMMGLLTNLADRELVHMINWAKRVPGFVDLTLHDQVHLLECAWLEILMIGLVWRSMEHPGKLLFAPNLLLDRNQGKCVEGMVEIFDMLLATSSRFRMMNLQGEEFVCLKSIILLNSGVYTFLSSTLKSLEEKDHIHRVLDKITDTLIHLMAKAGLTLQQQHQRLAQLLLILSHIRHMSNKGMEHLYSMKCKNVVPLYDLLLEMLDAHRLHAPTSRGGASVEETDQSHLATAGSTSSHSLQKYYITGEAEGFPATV
Estrogen receptor (Homo sapiens) + Estrogen receptor beta (Homo sapiens), sequence (Q92731 whole entry, looked up, the tested form may be a part): as the sequence (Q92731 whole entry, looked up, the tested form may be a part) above
human Dopamine Transporter (DAT), SLC6A3 (gene 6531), sequence (Q01959 whole entry, looked up): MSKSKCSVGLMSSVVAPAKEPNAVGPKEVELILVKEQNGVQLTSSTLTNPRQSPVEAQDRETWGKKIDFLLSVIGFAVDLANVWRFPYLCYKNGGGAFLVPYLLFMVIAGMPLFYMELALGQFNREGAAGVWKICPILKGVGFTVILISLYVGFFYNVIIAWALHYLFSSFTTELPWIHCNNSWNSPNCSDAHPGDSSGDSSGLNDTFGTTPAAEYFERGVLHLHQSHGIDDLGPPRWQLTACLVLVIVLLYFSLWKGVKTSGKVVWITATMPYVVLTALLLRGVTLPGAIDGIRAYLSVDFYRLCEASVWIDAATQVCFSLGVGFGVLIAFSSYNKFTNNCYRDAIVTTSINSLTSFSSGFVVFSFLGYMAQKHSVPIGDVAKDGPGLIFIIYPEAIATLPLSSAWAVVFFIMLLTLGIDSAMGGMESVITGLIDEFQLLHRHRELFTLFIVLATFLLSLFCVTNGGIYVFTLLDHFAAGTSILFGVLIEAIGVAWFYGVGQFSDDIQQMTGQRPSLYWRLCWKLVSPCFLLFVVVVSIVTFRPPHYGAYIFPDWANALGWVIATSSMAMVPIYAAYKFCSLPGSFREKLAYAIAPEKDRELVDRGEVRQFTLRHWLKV
guinea pig Sigma Receptor, Non-selective Binding, SIGMAR1 (gene 100135589), sequence (Q60492 whole entry, looked up): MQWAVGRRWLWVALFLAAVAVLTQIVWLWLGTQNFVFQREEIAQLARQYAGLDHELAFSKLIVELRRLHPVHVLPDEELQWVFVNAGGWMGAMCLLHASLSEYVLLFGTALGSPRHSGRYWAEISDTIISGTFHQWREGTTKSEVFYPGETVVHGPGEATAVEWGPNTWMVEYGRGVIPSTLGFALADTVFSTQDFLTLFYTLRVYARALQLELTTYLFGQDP
human Serotonin Transporter (SERT), SLC6A4 (gene 6532), sequence (P31645 whole entry, looked up): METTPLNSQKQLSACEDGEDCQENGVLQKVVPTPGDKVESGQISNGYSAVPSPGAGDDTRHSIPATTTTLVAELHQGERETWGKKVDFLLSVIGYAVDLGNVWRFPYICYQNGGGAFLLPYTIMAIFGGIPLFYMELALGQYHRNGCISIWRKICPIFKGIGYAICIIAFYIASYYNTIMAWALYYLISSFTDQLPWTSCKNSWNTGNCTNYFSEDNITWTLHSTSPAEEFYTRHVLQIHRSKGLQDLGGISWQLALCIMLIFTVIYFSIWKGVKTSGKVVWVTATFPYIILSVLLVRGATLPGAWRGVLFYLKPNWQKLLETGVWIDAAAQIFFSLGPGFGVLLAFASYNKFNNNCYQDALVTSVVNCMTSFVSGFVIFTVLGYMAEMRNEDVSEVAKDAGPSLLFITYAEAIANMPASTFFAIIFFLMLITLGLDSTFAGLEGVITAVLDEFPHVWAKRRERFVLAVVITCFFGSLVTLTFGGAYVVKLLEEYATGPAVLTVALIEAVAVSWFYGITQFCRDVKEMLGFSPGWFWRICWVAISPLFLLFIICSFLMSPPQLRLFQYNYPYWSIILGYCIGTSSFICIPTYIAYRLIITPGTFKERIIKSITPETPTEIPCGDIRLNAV

As for `O=[N+]([O-])C(CO)(CO)CO`, the outcome in [1], in assay [2] and in assay [3] was inactive.

For `COc1cc(S(=O)(=O)O)c(C)cc1N=Nc1c(O)ccc2cc(S(=O)(=O)O)ccc12`, the AC50 in [4] was 14.2 µM (active). In addition, the molecule was called inactive in assay [5] and in [6].

Regarding `Nc1ccc2c(c1)C(=O)c1ccccc1C2=O`, the molecule was called inactive in assay [5], in assay [2] and in assay [6].

With `CC1(C)NC(=O)NC1=O`, the molecule was called inactive in [7].

As for `Oc1ccc2ccccc2c1N=Nc1ccccc1`, the result in assay [1], in assay [8] and in [2] was inactive.

As to `NCCO`, the call in assay [9] was inactive.

On to `CC(C)c1ccc(C(=O)N=C(N)N)cc1S(C)(=O)=O`, for which the outcome in assay [1], in [10], in assay [11] and in assay [2] was inactive.

In the case of `O=C(N[C@@H](Cc1ccccc1)[C@@H](O)C(=O)N1C[C@@H](O)[C@@H](O)C1)c1cc2cc(Cl)ccc2[nH]1`, the result in assay [10], in assay [5], in assay [2], in [3] and in assay [7] was inactive. For the same molecule, the values for the AC50 in assay [12] and in assay [13] were 11.5 µM (active) and 12.9 µM (active), respectively.

In the case of `CN1CCN(Cc2cc(-c3ccc4[nH]c(=O)oc4c3)co2)[C@@H](c2ccc(F)cc2)C1`, the AC50 is 13.2 µM (active) in assay [5]; 5.66 µM (active) in assay [8]; 5.69 µM (active) in [14]; 3.37 µM (active) in assay [3]; 1.99 µM (active) in assay [12]; 2.52 µM (active) in assay [13]. Besides, the AC50 was 12.7 µM (active) in assay [6] and 5.79 µM (active) in assay [7].

Regarding `CCCCCCCCCCCC(=O)OC`, the outcome in assay [1] and in [2] was inactive.

In the case of `Cc1nc(C)nc(N2C[C@@H](C)N(c3ccnc([C@@H](C)O)n3)[C@@H](C)C2)n1`, the AC50 in assay [8] is 3.21 µM (active).

On to `C=CCOC(=O)c1ccccc1C(=O)OCC=C`, for which the AC50 is 0.00781 µM (active) in assay [2] and 25 µM (active) in assay [15].

With `CCCCCCCCCCCCCO`, the result in assay [1], in assay [10] and in assay [2] was inactive.

As to `C[Si]1(C)O[Si](C)(C)O[Si](C)(C)O[Si](C)(C)O1`, the outcome in assay [1], in [10] and in [7] was inactive.

Turning to `c1cc(-c2ccncc2)ccn1`, the result in [1], in assay [10], in [4] and in assay [16] was inactive.

With `CCCCOC(=O)CCCCCCCCC(=O)OCCCC`, the outcome in assay [1], in assay [10] and in [17] was inactive.

For `O=c1c(O)c(-c2ccc(O)c(O)c2)oc2cc(O)cc(O)c12`, the AC50 is 24.8 µM (active) in assay [1], 2.32 µM (active) in [10] and 33.1 µM (active) in assay [2].

In the case of `C=CCc1ccc(O)c(OC)c1`, the AC50 in [2] was 25 µM (active).

Take `CC(=O)OCCOCCOCCOC(C)=O`: the outcome in [1] and in assay [10] was inactive. In addition, the AC50 in [11] was 33.4 µM (active).

Turning to `Nc1nc(N)c2nc(CNc3ccc(C(=O)N[C@@H](CCC(=O)O)C(=O)O)cc3)cnc2n1`, the result in assay [1], in assay [10], in assay [16] and in [6] was inactive.

Regarding `CCCc1cc(=O)[nH]c(=S)[nH]1`, the call in assay [12] and in [7] was inactive.

As for `Cc1ccc(C(C)C)c(O)c1`, the outcome in assay [1], in assay [8] and in [14] was inactive. The AC50 in [10] is 33.9 µM (active).

As for `CN1CCCC1=O`, in [1], the result was inactive. Further, in assay [12], the AC50 is 25 µM (active).

Regarding `Nc1ccccc1N`, the result in [1] and in [4] was inactive.
